Activity calls are given as the source filed them. Rule for the calls: active = hit-call score of the fitted dose curve at least 0.9, where 1 is the maximum; inactive = score below 0.9.
Legend:
Conditions in all cases: mRNA level, 48 h; actives raise or lower the signal
CYP3A5 (gene 1577) = experiment: LTEA_HepaRG_CYP3A5: Life Technologies and Expression Analysis (LTEA) Assay for CYP3A5 using HepaRG (AID 2283493)
Procedure, shortened: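 Differentiated HepaRG cells in serum-free induction medium were dosed 48 h with test chemicals (8-point half-log series, top 100 uM, 0.5% DMSO, duplicate). CYP3A5 mRNA measured by qRT-PCR, normalized to ACTB, GAPDH, POLR2A; bidirectional fit versus DMSO.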

[1] = read-out: Fatty Acid-Binding Protein 1 (FABP1), FABP1 (gene 2168); experiment: LTEA_HepaRG_FABP1: Life Technologies and Expression Analysis (LTEA) Assay for Fatty Acid-Binding Protein 1 (FABP1) using HepaRG (AID 2283494)
Procedure, shortened: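 Differentiated human HepaRG cells exposed 48 h in serum-free induction medium to eight half-log concentrations up to 100 uM (0.5% DMSO), duplicate. FABP1 mRNA by qRT-PCR, normalised to ACTB, GAPDH, POLR2A; bidirectional fitting against DMSO.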

[2] = read-out: Glutathione S-Transferase (GSTA2), GSTA2 (gene 2939); experiment: LTEA_HepaRG_GSTA2: Life Technologies and Expression Analysis (LTEA) Assay for Glutathione S-Transferase (GSTA2) using HepaRG (AID 2283497)
Procedure, shortened: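 Differentiated human HepaRG cells were exposed in duplicate for 48 h in serum-free induction medium, 8 points from 100 uM top in half-log steps, 0.5% DMSO. GSTA2 mRNA was measured by TaqMan qRT-PCR, normalized to ACTB, GAPDH and POLR2A; bidirectional fit versus DMSO.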

[3] = read-out: Glutamate-cysteine ligase catalytic (GCLC), GCLC (gene 2729); experiment: LTEA_HepaRG_GCLC: Life Technologies and Expression Analysis (LTEA) Assay for Glutamate-cysteine ligase catalytic (GCLC) using HepaRG (AID 2283498)
Procedure, shortened: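 Differentiated HepaRG cells exposed 48 h in serum-free induction medium, eight-point half-log series topping at 100 uM in 0.5% DMSO, duplicates. GCLC mRNA by qRT-PCR normalized to ACTB, GAPDH and POLR2A, fitted bidirectionally versus DMSO.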

[4] = read-out: growth arrest and DNA damage 45 (GADD45G), GADD45G (gene 10912); experiment: LTEA_HepaRG_GADD45G: Life Technologies and Expression Analysis (LTEA) Assay for growth arrest and DNA damage 45 (GADD45G) using HepaRG (AID 2283499)
Procedure, shortened: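 Gain or loss of GADD45G mRNA, quantified by TaqMan qRT-PCR against three housekeeping genes, is fitted in both directions relative to 0.5% DMSO. Human HepaRG cultures receive test chemical for 48 h at up to 100 uM.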

[5] = read-out: Glutamate-cysteine ligase regulatory (GCLM), GCLM (gene 2730); experiment: LTEA_HepaRG_GCLM: Life Technologies and Expression Analysis (LTEA) Assay for Glutamate-cysteine ligase regulatory (GCLM) using HepaRG (AID 2283500)
Procedure, shortened: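 Differentiated human HepaRG cells exposed 48 h in serum-free induction medium to 8-point half-log concentrations (top 100 uM, 0.5% DMSO), in duplicate. GCLM mRNA quantified by qRT-PCR, normalized to ACTB, GAPDH, POLR2A; bidirectional fitting versus DMSO.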

[6] = read-out: Glutathione S-transferase M3 (GSTM3), GSTM3 (gene 2947); experiment: LTEA_HepaRG_GSTM3: Life Technologies and Expression Analysis (LTEA) Assay for Glutathione S-transferase M3 (GSTM3) using HepaRG (AID 2283501)
Procedure, shortened: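 HepaRG, plated 48 h, then serum-free induction medium; test chemical 48 h, duplicate; 100 uM top, half-log x8, 0.5% DMSO. Read-out: GSTM3 mRNA (TaqMan qRT-PCR, Fluidigm array). Bidirectional fit vs DMSO.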

[7] = read-out: Heat shock 70 kDa protein 1 (HSPA1A), gene 3303; experiment: LTEA_HepaRG_HSPA1A: Life Technologies and Expression Analysis (LTEA) Assay for Heat shock 70 kDa protein 1 (HSPA1A) using HepaRG (AID 2283502)
Procedure, shortened: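 Differentiated human HepaRG cells in serum-free induction medium were exposed in duplicate for 48 h to eight concentrations (top 100 uM, half-log steps, 0.5% DMSO). HSPA1A mRNA was quantified by qRT-PCR, normalized to ACTB, GAPDH and POLR2A, and fitted bidirectionally against DMSO.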

[8] = read-out: Hypoxia-inducible factor 1-alpha (Homo sapiens) (UniProt Q16665); experiment: LTEA_HepaRG_HIF1A: Life Technologies and Expression Analysis (LTEA) Assay for Hypoxia-inducible factor 1 (HIF1A) Trancription factor using HepaRG (AID 2283503);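 note: HIF1A transcript by TaqMan qRT-PCR normalized to ACTB GAPDH and POLR2A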
Procedure, shortened: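 HepaRG, 48 h exposure, 8-pt half-log series from 100 uM, 0.5% DMSO vehicle, duplicates. Readout: HIF1A transcript by qRT-PCR (Fluidigm array), housekeeping-normalised. Bidirectional curve fit vs DMSO baseline.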

[9] = read-out: 3-Hydroxy-3-Methylglutaryl-CoA Synthase 2 (HMGCS2), HMGCS2 (gene 3158); experiment: LTEA_HepaRG_HMGCS2: Life Technologies and Expression Analysis (LTEA) Assay for 3-Hydroxy-3-Methylglutaryl-CoA Synthase 2 (HMGCS2) using HepaRG (AID 2283504)
Procedure, shortened: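 HepaRG, plated 48 h then switched to serum-free induction media; cmpd 8-pt, max 100 uM, 1/2-log, 0.5% DMSO, n=2, 48 h. HMGCS2 mRNA by Fluidigm TaqMan qRT-PCR, ACTB/GAPDH/POLR2A norm; bidirectional fit vs DMSO.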

HGF (gene 3082) = experiment: LTEA_HepaRG_HGF: Life Technologies and Expression Analysis (LTEA) Assay for Hepatocyte Growth Facto (HGF) using HepaRG (AID 2283505)
Procedure, shortened: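 Read-out is HGF transcript level by qRT-PCR, normalized to three housekeeping genes, fitted bidirectionally against 0.5% DMSO vehicle. Human HepaRG cells received test chemicals for 48 h at up to 100 uM.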

[10] = read-out: Insulin Like Growth Factor 1 (IGF1), IGF1 (gene 3479); experiment: LTEA_HepaRG_IGF1: Life Technologies and Expression Analysis (LTEA) Assay for Insulin Like Growth Factor 1 (IGF1) using HepaRG (AID 2283506)
Procedure, shortened: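 Differentiated human HepaRG cells were dosed for 48 h in serum-free induction medium with 0.5% DMSO, eight half-log concentrations up to 100 uM, in duplicate. IGF1 mRNA was quantified by qRT-PCR normalized to ACTB, GAPDH, POLR2A; bidirectional fitting versus DMSO.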

[11] = read-out: Intercellular Adhesion Molecule 1 (ICAM1), ICAM1 (gene 3383); experiment: LTEA_HepaRG_ICAM1: Life Technologies and Expression Analysis (LTEA) Assay for Intercellular Adhesion Molecule 1 (ICAM1) using HepaRG (AID 2283507)
Procedure, shortened: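 Readout is qRT-PCR mRNA level, normalized to three housekeeping genes and fitted bidirectionally against 0.5% DMSO vehicle. Human HepaRG cultures received compound for 48 h, top concentration 100 uM with half-log dilutions.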

[12] = read-out: Insulin-like growth factor-binding protein 1 (IGFBP1), IGFBP1 (gene 3484); experiment: LTEA_HepaRG_IGFBP1: Life Technologies and Expression Analysis (LTEA) Assay for Insulin-like growth factor-binding protein 1 (IGFBP1) using HepaRG (AID 2283508)
Procedure, shortened: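 Thawed HepaRG cells are plated for 48 h, switched to serum-free induction medium, then dosed in duplicate for another 48 h (100 uM top, half-log steps). Lysates in RLT go to qRT-PCR, and gain or loss of signal is fitted relative to vehicle.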

[13] = read-out: Interleukin 6 (IL6), IL6 (gene 3569); experiment: LTEA_HepaRG_IL6: Life Technologies and Expression Analysis (LTEA) Assay for Interleukin 6 (IL6) using HepaRG (AID 2283509)
Procedure, shortened: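 HepaRG cells exposed in duplicate for 48 h to eight half-log concentrations, top 100 uM, in 0.5% DMSO serum-free induction medium. mRNA measured by qRT-PCR, normalized to ACTB, GAPDH and POLR2A. Bidirectional fit versus DMSO.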

[14] = read-out: Interleukin 6 Receptor (IL6R), IL6R (gene 3570); experiment: LTEA_HepaRG_IL6R: Life Technologies and Expression Analysis (LTEA) Assay for Interleukin 6 Receptor (IL6R) using HepaRG (AID 2283510)
Procedure, shortened: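 Differentiated human HepaRG cells, plated 48 h then switched to serum-free induction medium, were dosed in duplicate for 48 h at eight half-log concentrations up to 100 uM in 0.5% DMSO. IL6R mRNA quantified by qRT-PCR, normalized to ACTB/GAPDH/POLR2A; bidirectional fit versus DMSO.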

[15] = read-out: Potassium channel subfamily K member 1 (KCNK1), KCNK1 (gene 3775); experiment: LTEA_HepaRG_KCNK1: Life Technologies and Expression Analysis (LTEA) Assay for Potassium channel subfamily K member 1 (KCNK1) using HepaRG (AID 2283511)
Procedure, shortened: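 Differentiated HepaRG cells, 48 h exposure in serum-free induction medium with 0.5% DMSO; 8 concentrations, half-log from 100 uM, duplicate. KCNK1 mRNA by qRT-PCR, normalized to ACTB, GAPDH, POLR2A; bidirectional fit vs DMSO.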

[16] = read-out: Keratin 19 (KRT19), KRT19 (gene 3880); experiment: LTEA_HepaRG_KRT19: Life Technologies and Expression Analysis (LTEA) Assay for Keratin 19 (KRT19) using HepaRG (AID 2283512)
Procedure, shortened: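 KRT19 transcript levels, measured by Fluidigm qRT-PCR against three housekeeping genes, are fitted for gain or loss of signal relative to DMSO. Human HepaRG cells receive test chemicals (top 100 uM, half-log steps, 0.5% DMSO) for 48 hours.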

[17] = read-out: JUN Transcription Factor, JUN (gene 3725); experiment: LTEA_HepaRG_JUN: Life Technologies and Expression Analysis (LTEA) Assay for JUN Transcription Factor using HepaRG (AID 2283513)
Procedure, shortened: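 Differentiated HepaRG cells were exposed to chemicals for 48 h in serum-free induction medium, 8 concentrations from 100 uM in half-log steps, 0.5% DMSO vehicle, in duplicate. JUN mRNA was quantified by TaqMan qRT-PCR, normalized to ACTB, GAPDH, POLR2A.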

Measured: outcome

Sequence of Hypoxia-inducible factor 1-alpha (Homo sapiens) (Q16665 whole entry, looked up): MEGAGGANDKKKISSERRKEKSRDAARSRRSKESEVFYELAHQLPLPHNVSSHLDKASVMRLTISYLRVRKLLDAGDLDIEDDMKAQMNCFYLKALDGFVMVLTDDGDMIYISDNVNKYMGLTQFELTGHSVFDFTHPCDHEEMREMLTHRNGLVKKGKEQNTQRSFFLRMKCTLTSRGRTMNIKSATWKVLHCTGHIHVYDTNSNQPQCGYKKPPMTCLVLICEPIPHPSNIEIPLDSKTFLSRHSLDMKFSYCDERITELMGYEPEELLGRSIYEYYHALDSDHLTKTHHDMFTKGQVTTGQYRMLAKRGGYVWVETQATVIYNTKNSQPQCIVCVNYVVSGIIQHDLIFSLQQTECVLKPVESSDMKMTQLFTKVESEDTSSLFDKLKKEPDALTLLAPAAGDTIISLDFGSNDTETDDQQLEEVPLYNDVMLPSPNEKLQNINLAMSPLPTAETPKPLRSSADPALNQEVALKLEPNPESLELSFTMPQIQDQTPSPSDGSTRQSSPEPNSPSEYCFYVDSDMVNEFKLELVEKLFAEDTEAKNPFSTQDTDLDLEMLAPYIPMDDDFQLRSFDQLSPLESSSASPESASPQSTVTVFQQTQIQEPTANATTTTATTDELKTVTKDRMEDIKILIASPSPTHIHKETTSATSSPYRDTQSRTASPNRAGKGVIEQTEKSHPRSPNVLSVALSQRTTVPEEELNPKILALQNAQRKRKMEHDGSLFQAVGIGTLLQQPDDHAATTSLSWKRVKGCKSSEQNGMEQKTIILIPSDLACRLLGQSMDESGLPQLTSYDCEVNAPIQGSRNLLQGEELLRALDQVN

c1cc[n+]2c(c1)-c1cccc[n+]1CC2
inactive: CYP3A5 (gene 1577) | [1] | [2] | [3] | [4] | [5] | [6] | [7] | [8] | [9] | HGF (gene 3082) | [10] | [11] | [12] | [13] | [14] | [15] | [16] | [17]

From PubChem BioAssay (EPA / NIEHS)
